# About 79,000 compounds went through this panel and 15% of them were active in at least one assay; those are over-represented in the sample as a whole. Unmarked numbers belong to inactive results. Activity calls are given as the source filed them. No stated cut-off is given here; in the data, active means growth inhibition above about 70%; inactive means the rest.
# Legend:
# [1] = NCI Yeast Anticancer Drug Screen. Data for the sgs1 strain (AID 173);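 further: 0% = growth of vehicle-only control cultures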; conditions: S. cerevisiae sgs1 mutant, hits give high values
# Method in brief: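 Compounds applied to genetically altered yeast; growth compared with vehicle-treated cultures to give % inhibition.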
# [2] = NCI Yeast Anticancer Drug Screen. Data for the mlh1 rad18 strain (AID 175); conditions: S. cerevisiae mlh1 rad18 strain growth inhibition, hits give high values
# Method in brief: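 Cells of a genetically altered yeast strain, deficient in DNA damage repair, were treated with compound. Their growth was then compared with that of vehicle-treated cultures to give inhibition.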
# [3] = NCI Yeast Anticancer Drug Screen. Data for the rad18 strain (AID 177); conditions: S. cerevisiae rad18 mutant growth inhibition, hits give high values
# Method in brief: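 Compounds are applied to a repair-deficient yeast strain, and growth is compared with that of vehicle-treated cultures to give percent inhibition.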
# [4] = NCI Yeast Anticancer Drug Screen. Data for the wt1 strain (AID 149);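 further: 0% = growth of vehicle-treated wt1 cultures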; conditions: S. cerevisiae wt1 strain (SPY 50644) growth inhibition, hits give high values
# Method in brief: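 Using yeast strain wt1, compound-induced growth inhibition was determined against vehicle-treated cultures.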
# [5] = NCI Yeast Anticancer Drug Screen. Data for the rad50EPP+ strain (AID 151);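 further: 0% = growth of vehicle-treated control cultures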; conditions: S. cerevisiae rad50 mutant strain, hits give high values
# Method in brief: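 rad50EPP+ yeast treated with test compounds. Readout: growth vs vehicle control.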
# [6] = NCI Yeast Anticancer Drug Screen. Data for the mgt1 strain (AID 153); conditions: S. cerevisiae mgt1 mutant growth inhibition, hits give high values
# Method in brief: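 Growth inhibition relative to vehicle controls was scored for the mgt1 yeast strain after compound exposure.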
# [7] = NCI Yeast Anticancer Drug Screen. Data for the rad50 strain (AID 155);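 further: 0% = growth of vehicle-only cultures of the same strain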; conditions: S. cerevisiae rad50 strain growth inhibition, hits give high values
# Method in brief: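 Relative growth inhibition (compound vs vehicle) was measured in yeast with a defined repair-gene alteration.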
# [8] = NCI Yeast Anticancer Drug Screen. Data for the mec2-1 strain (AID 157); conditions: S. cerevisiae mec2-1 strain, hits give high values
# Method in brief: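 Growth inhibition is read against vehicle-treated controls after compound exposure of the mec2-1 yeast strain, which is defective in DNA damage repair or cell cycle control.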
# [9] = NCI Yeast Anticancer Drug Screen. Data for the rad14 strain (AID 159);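 further: 0% = growth of vehicle-treated control cultures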; conditions: S. cerevisiae rad14 strain growth inhibition, hits give high values
# Method in brief: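 Screen for anticancer potential: a yeast strain altered in DNA damage repair is grown with compound, and reduced growth is quantified against vehicle controls.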
# [10] = NCI Yeast Anticancer Drug Screen. Data for the sgs1 mgt1 strain (AID 161);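 further: 0% = growth of cultures given vehicle only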; conditions: S. cerevisiae sgs1 mgt1 strain, hits give high values
# Method in brief: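 Yeast cells carrying a defined DNA-repair defect were exposed to test compounds. Growth inhibition was measured relative to vehicle-treated controls.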
# [11] = NCI Yeast Anticancer Drug Screen. Data for the CLN2oe strain (AID 163);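 further: 0% = growth of vehicle-only control cultures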; conditions: S. cerevisiae CLN2oe strain, hits give high values
# Method in brief: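 Compound-treated yeast; growth vs vehicle ctrl = % inhibition. Genetically altered strain (cell-cycle control).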
# [12] = NCI Yeast Anticancer Drug Screen. Data for the bub3 strain (AID 167); conditions: S. cerevisiae bub3 mutant strain, hits give high values
# Method in brief: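 Screening used yeast with an engineered genetic alteration affecting cell cycle control. Compound-exposed cultures were compared with vehicle cultures, and reduced growth was taken as inhibition.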
# [13] = NCI Yeast Anticancer Drug Screen. Data for the wt2 strain (AID 169);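 further: 0% = growth of vehicle-treated yeast cultures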; conditions: S. cerevisiae wt2 strain growth inhibition, hits give high values
# Method in brief: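 Compound exposure of yeast; growth compared with vehicle controls; inhibition reported.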
# [14] = NCI Yeast Anticancer Drug Screen. Data for the mlh1 strain (AID 171);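 further: 0% = growth of vehicle-treated control cultures of the same strain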; conditions: S. cerevisiae mlh1 strain growth inhibition, hits give high values
# Method in brief: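 Compounds are applied to a genetically altered yeast strain, and its growth is compared with that of vehicle-treated cultures to give percent inhibition.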
# [15] = NCI Yeast Anticancer Drug Screen. Data for the cln2 rad14 strain (AID 165);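 further: 0% = growth equal to vehicle treated cultures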; conditions: S. cerevisiae cln2 rad14 strain, hits give high values
# Method in brief: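 Growth inhibition, relative to vehicle-treated controls, is the read-out. The test organism is a yeast strain with defined genetic alterations, cln2 rad14.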
# [16] = at 5.0 µM (retest, dose inferred, filed as 0.5)
# [17] = at 50.0 µM (retest, dose inferred, filed as 5.0)
smiles,measurement,setting,value
O=C(CCCN1CCC2(CC1)OC(=O)N(c1ccccc1)C2=O)c1ccccc1,growth inhibition,[1]; at 33.0 µM,72% (active)
same,growth inhibition,[1]; at 100.0 µM,75% (active)
same,growth inhibition,[2]; [16],23%
same,growth inhibition,[2]; [17],78% (active)
same,growth inhibition,[2]; at 50.0 µM,72.9% (active)
same,growth inhibition,[3]; at 1.2 µM,63%
same,growth inhibition,[3]; at 3.7 µM,70% (active)
same,growth inhibition,[3]; at 11.0 µM,78% (active)
same,growth inhibition,[3]; at 33.0 µM,80% (active)
same,growth inhibition,[3]; at 100.0 µM,77% (active)
CCOC(=O)/C(O)=C(/C=N/C(=S)Nc1c(CC)cccc1CC)C(=O)OCC,growth inhibition,[4]; at 1.2 µM,-31%
same,growth inhibition,[4]; at 3.7 µM,-7%
same,growth inhibition,[4]; at 11.0 µM,2%
same,growth inhibition,[4]; at 33.0 µM,21%
same,growth inhibition,[4]; at 100.0 µM,33%
same,growth inhibition,[5]; at 1.2 µM,-3%
same,growth inhibition,[5]; at 3.7 µM,-1%
same,growth inhibition,[5]; at 11.0 µM,-5%
same,growth inhibition,[5]; at 33.0 µM,-3%
same,growth inhibition,[5]; at 100.0 µM,-7%
same,growth inhibition,[6]; at 1.2 µM,-7%
same,growth inhibition,[6]; at 3.7 µM,-6%
same,growth inhibition,[6]; at 11.0 µM,0%
same,growth inhibition,[6]; at 33.0 µM,20%
same,growth inhibition,[6]; at 100.0 µM,35%
same,growth inhibition,[7]; at 1.2 µM,-6%
same,growth inhibition,[7]; at 3.7 µM,-3%
same,growth inhibition,[7]; [16],7%
same,growth inhibition,[7]; at 11.0 µM,11%
same,growth inhibition,[7]; at 33.0 µM,36%
same,growth inhibition,[7]; [17],65%
same,growth inhibition,[7]; at 50.0 µM,65.3%
same,growth inhibition,[7]; at 100.0 µM,47%
same,growth inhibition,[8]; at 1.2 µM,-10%
same,growth inhibition,[8]; at 3.7 µM,-5%
same,growth inhibition,[8]; [16],3%
same,growth inhibition,[8]; at 11.0 µM,10%
same,growth inhibition,[8]; at 33.0 µM,27%
same,growth inhibition,[8]; [17],34%
same,growth inhibition,[8]; at 50.0 µM,24.6%
same,growth inhibition,[8]; at 100.0 µM,36%
same,growth inhibition,[9]; at 1.2 µM,-7%
same,growth inhibition,[9]; at 3.7 µM,-7%
same,growth inhibition,[9]; at 11.0 µM,-2%
same,growth inhibition,[9]; at 33.0 µM,20%
same,growth inhibition,[9]; at 100.0 µM,38%
same,growth inhibition,[10]; [16],-4%
same,growth inhibition,[10]; [17],10%
same,growth inhibition,[10]; at 50.0 µM,51.3%
same,growth inhibition,[11]; at 1.2 µM,-16%
same,growth inhibition,[11]; at 3.7 µM,-23%
same,growth inhibition,[11]; at 11.0 µM,-19%
same,growth inhibition,[11]; at 33.0 µM,-1%
same,growth inhibition,[11]; at 100.0 µM,29%
same,growth inhibition,[12]; at 1.2 µM,-9%
same,growth inhibition,[12]; at 3.7 µM,-10%
same,growth inhibition,[12]; [16],-20%
same,growth inhibition,[12]; at 11.0 µM,-5%
same,growth inhibition,[12]; at 33.0 µM,12%
same,growth inhibition,[12]; [17],49%
same,growth inhibition,[12]; at 50.0 µM,67%
same,growth inhibition,[12]; at 100.0 µM,31%
same,growth inhibition,[13]; at 1.2 µM,-7%
same,growth inhibition,[13]; at 3.7 µM,-6%
same,growth inhibition,[13]; at 11.0 µM,-1%
same,growth inhibition,[13]; at 33.0 µM,23%
same,growth inhibition,[13]; at 100.0 µM,40%
same,growth inhibition,[14]; at 1.2 µM,-6%
same,growth inhibition,[14]; at 3.7 µM,-4%
same,growth inhibition,[14]; at 11.0 µM,6%
same,growth inhibition,[14]; at 33.0 µM,28%
same,growth inhibition,[14]; at 100.0 µM,45%
same,growth inhibition,[1]; at 1.2 µM,-8%
same,growth inhibition,[1]; at 3.7 µM,3%
same,growth inhibition,[1]; at 11.0 µM,17%
same,growth inhibition,[1]; at 33.0 µM,42%
same,growth inhibition,[1]; at 100.0 µM,53%
same,growth inhibition,[2]; [16],-8%
same,growth inhibition,[2]; [17],36%
same,growth inhibition,[2]; at 50.0 µM,59.9%
same,growth inhibition,[3]; at 1.2 µM,-4%
same,growth inhibition,[3]; at 3.7 µM,-8%
same,growth inhibition,[3]; at 11.0 µM,8%
same,growth inhibition,[3]; at 33.0 µM,46%
same,growth inhibition,[3]; at 100.0 µM,62%
c1cc2ccc3cc4ncccc4c4ccc(c1)c2c34,growth inhibition,[4]; at 1.2 µM,-2%
same,growth inhibition,[4]; at 3.7 µM,3%
same,growth inhibition,[4]; at 11.0 µM,9%
same,growth inhibition,[4]; at 33.0 µM,54%
same,growth inhibition,[4]; at 100.0 µM,75% (active)
same,growth inhibition,[5]; at 1.2 µM,8%
same,growth inhibition,[5]; at 3.7 µM,35%
same,growth inhibition,[5]; at 11.0 µM,73% (active)
same,growth inhibition,[5]; at 33.0 µM,92% (active)
same,growth inhibition,[5]; at 100.0 µM,92% (active)
same,growth inhibition,[6]; at 1.2 µM,-2%
same,growth inhibition,[6]; at 3.7 µM,-1%
same,growth inhibition,[6]; at 11.0 µM,11%
same,growth inhibition,[6]; at 33.0 µM,76% (active)
same,growth inhibition,[6]; at 100.0 µM,84% (active)
same,growth inhibition,[7]; at 1.2 µM,2%
same,growth inhibition,[7]; at 3.7 µM,13%
same,growth inhibition,[7]; [16],74% (active)
same,growth inhibition,[7]; at 11.0 µM,70% (active)
same,growth inhibition,[7]; at 33.0 µM,93% (active)
same,growth inhibition,[7]; [17],96% (active)
same,growth inhibition,[7]; at 50.0 µM,97.9% (active)
same,growth inhibition,[7]; at 100.0 µM,93% (active)
same,growth inhibition,[8]; at 1.2 µM,-2%
same,growth inhibition,[8]; at 3.7 µM,1%
same,growth inhibition,[8]; [16],23%
same,growth inhibition,[8]; at 11.0 µM,13%
same,growth inhibition,[8]; at 33.0 µM,65%
same,growth inhibition,[8]; [17],97% (active)
same,growth inhibition,[8]; at 50.0 µM,97.5% (active)
same,growth inhibition,[8]; at 100.0 µM,82% (active)
same,growth inhibition,[9]; at 1.2 µM,1%
same,growth inhibition,[9]; at 3.7 µM,7%
same,growth inhibition,[9]; at 11.0 µM,20%
same,growth inhibition,[9]; at 33.0 µM,68%
same,growth inhibition,[9]; at 100.0 µM,79% (active)
same,growth inhibition,[10]; [16],34%
same,growth inhibition,[10]; [17],93% (active)
same,growth inhibition,[10]; at 50.0 µM,98.2% (active)
same,growth inhibition,[11]; at 1.2 µM,-3%
same,growth inhibition,[11]; at 3.7 µM,-3%
same,growth inhibition,[11]; at 11.0 µM,1%
same,growth inhibition,[11]; at 33.0 µM,21%
same,growth inhibition,[11]; at 100.0 µM,65%
same,growth inhibition,[15]; [16],15%
same,growth inhibition,[15]; [17],90% (active)
same,growth inhibition,[15]; at 50.0 µM,92.3% (active)
same,growth inhibition,[12]; at 1.2 µM,-2%
same,growth inhibition,[12]; at 3.7 µM,1%
same,growth inhibition,[12]; [16],27%
same,growth inhibition,[12]; at 11.0 µM,36%
same,growth inhibition,[12]; at 33.0 µM,84% (active)
same,growth inhibition,[12]; [17],96% (active)
same,growth inhibition,[12]; at 50.0 µM,98.9% (active)
same,growth inhibition,[12]; at 100.0 µM,90% (active)
same,growth inhibition,[13]; at 1.2 µM,0%
same,growth inhibition,[13]; at 3.7 µM,0%
same,growth inhibition,[13]; at 11.0 µM,15%
same,growth inhibition,[13]; at 33.0 µM,53%
same,growth inhibition,[13]; at 100.0 µM,85% (active)
same,growth inhibition,[1]; at 1.2 µM,-2%
same,growth inhibition,[1]; at 3.7 µM,0%
same,growth inhibition,[1]; at 11.0 µM,25%
same,growth inhibition,[1]; at 33.0 µM,83% (active)
same,growth inhibition,[1]; at 100.0 µM,85% (active)
same,growth inhibition,[2]; [16],32%
same,growth inhibition,[2]; [17],97% (active)
same,growth inhibition,[2]; at 50.0 µM,97.8% (active)
same,growth inhibition,[3]; at 1.2 µM,4%
same,growth inhibition,[3]; at 3.7 µM,7%
same,growth inhibition,[3]; at 11.0 µM,35%
same,growth inhibition,[3]; at 33.0 µM,87% (active)
same,growth inhibition,[3]; at 100.0 µM,90% (active)

# — PubChem BioAssay (NCI)
